For 109 compounds, inhibition results are on record in PubChem BioAssay AID453 (PCMD, 2006).

The structures appear in SMILES notation. About 75 (0.1%) of roughly 63,000 compounds were called active. The entries come from a sample that favours actives as a whole. Values without a mark were called inactive. Rule as the data show it: active = inhibition above about 21%; inactive = the rest.

What is called inhibition is the drop in the measured response relative to a control, in per cent.

This test concerns the target Cathepsin B (Homo sapiens) (UniProt P07858). Briefly: blockers of cathepsin B proteolysis – biochemical, fluorogenic substrate, primary screen (AID 453).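 Also: 0% = enzyme with no compound and 100% = no enzyme blank.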 Particulars: purified cathepsin B, fluorescence, active compounds read high,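 tested at 10 µM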.
As to `COc1ccc(CCNC(=O)CSc2nnc(CNC(=O)c3cccs3)o2)cc1OC`, the inhibition was 1.4%. `O=C(O)C1CCN(S(=O)(=O)N2CCOCC2)CC1`: the inhibition is 4.13%. Then `COc1ccccc1NC(=O)CSc1nnc(Cc2cccn2C)n1-c1ccc(F)cc1`, with 2.97%; and `CC(C)C(=O)N1CCN(c2nc(-c3ccccc3)c3c(c2C#N)CC(C)(C)OC3)CC1`, with 1.01%. The result for `COc1ccc(CCNC(=O)C2CCCN(Cc3nc(-c4cccc(Cl)c4)oc3C)C2)cc1OC` (centres undefined) reads 3.18%; that for `Cn1c2c(c(=O)n(C)c1=O)CN(Cc1ccco1)CN2`, 2.04%. The result for `CCCCc1nc2ccccc2c(=O)n1NC(=O)c1c(O)c2cccc3c2n(c1=O)CC3` reads -2.29%; that for `O=C(CN1CCOCC1)Nc1ccc(NC(=O)CN2CCOCC2)c(Cl)c1`, 1.81%.

Regarding `O=C(Nc1ccccc1)c1cccnc1Nc1ccccc1`, the inhibition was -3.06%. For `Cc1cccc(N2CCN(C(=O)C3CCN(S(=O)(=O)c4cnc[nH]4)CC3)CC2)c1C`, the inhibition was 44.5% (active). The result for `CCCCCC(=O)Nc1ccc2oc(-c3ccncc3)nc2c1` reads -2.27%; that for `COc1ccc(C)c(Cn2c(-c3nonc3N)nc3ccccc32)c1`, 45.2% (active). The result for `Cn1nnnc1SCC(=O)N1CCN(C(c2ccccc2)c2ccccc2)CC1` reads 8.32%; that for `Cc1ccc2c(c1)N(CC(=O)N1CCCc3ccccc31)C(=O)C(C)O2` (centres undefined), 3.31%.

In the case of `O=CN1CCN(C2CC(=O)N(c3ccc4c(c3)OCO4)C2=O)CC1` (centres undefined), the inhibition is -5.45%. The result for `COc1cc(C2C(C(=O)c3ccc(C)o3)=C(O)C(=O)N2CCc2ccccc2)ccc1O` (centres undefined) reads 4.77%; that for `CCOC(=O)c1c(C)nc(-c2ccccc2)nc1NC(=O)C(C)C`, -1.86%; that for `CCCCC(CCC(=O)Nc1ccc(C(=O)OCC)cc1)C(=O)O` (centres undefined), -0.09%. Regarding `COc1ccc(C(=O)Nc2ccc3c(c2)OCO3)cc1OC`, the inhibition was 1.65%.

As to `CC(Sc1nncn1C)C(=O)Nc1ccccc1-c1ccccc1` (centres undefined), the inhibition is -1.58%. Regarding `O=C(O)CCC(=O)NCc1ccc2[nH]c3c(c2c1)CCCC3`, the inhibition is 3.83%.

As to `CCOC(=O)N1CCN(S(=O)(=O)c2cc(Br)cc3c2N(C(=O)C2CC2)CC3)CC1`, the inhibition was 2.46%. Regarding `COc1ncnc2c1N=C1CC(C)(C)CC(N)=C1S2`, the inhibition is -1.8%. The result for `O=C1Nc2ccccc2C12Nc1ccccc1S2` (centres undefined) reads -3.59%; that for `COc1ccccc1CNC(=O)CCCNS(=O)(=O)c1cccc2nsnc12`, 3.57%; that for `COC(=O)c1ccccc1NC(=O)CN(Cc1ccccc1)S(C)(=O)=O`, -3.25%. Then `COc1ccc(-c2cc(C(=O)NC(C(=O)O)C(C)C)c(C)o2)cc1OC` (centres undefined), with 5.71%; and `Cc1cc2cc(CN(Cc3cccs3)Cc3nnnn3CC3CCCO3)c(=O)[nH]c2cc1C` (centres undefined), with 4.13%. Take `CCCC(=O)N1CCc2[nH]c3ccccc3c2C1`: the inhibition was 0.39%. The result for `CCOc1ccc(NC(=O)CCC(=O)n2nc(C)cc2C)cc1` reads 8.67%. For `CCOC(=O)N1CCN(CC(=O)n2c(C)c(C)c3ccccc32)CC1`, the inhibition is -1.09%. The result for `CCn1c(COc2ccccc2)nnc1SCC(=O)Nc1ccc2c(c1)OCCO2` reads 1.14%; that for `CCCCNc1nc2c(c(=O)n(C)c(=O)n2C)n1Cc1cccc(OC)c1`, 0.69%.

For `Cc1cc(C)c(S(=O)(=O)NCCCN2CCOCC2)cc1Br`, the inhibition is 1.5%. Consider `O=C1N(Cc2ccc3c(c2)OCO3)c2ccccc2C1(O)c1c[nH]c2ccccc12` (centres undefined), for which the inhibition was -2.6%. Turning to `O=C(c1cccc(C(=O)N2CCc3ccccc32)n1)N1CCc2ccccc21`, the inhibition was 3.59%. Regarding `Cn1c(=O)c2c(nc(Br)n2CCSc2nc3ccccc3o2)n(C)c1=O`, the inhibition was -0.32%.

Turning to `Nc1nonc1-c1noc(-c2ccc(Br)o2)n1`, the inhibition is 25% (active). Then `O=C(C1=C(O)C(=O)N(Cc2ccccc2)C1c1cccnc1)c1ccco1` (centres undefined), with -2.37%. As for `Cc1cccc(N2C(=O)SC(N(CC(=O)O)c3cccc(C)c3)C2=O)c1` (centres undefined), the inhibition is 8.43%. As for `CC(C)OC(=O)C(C#N)c1nc2ccccc2nc1N1CCN(Cc2ccc3c(c2)OCO3)CC1` (centres undefined), the inhibition was 0.39%. Then `CCOc1ccc(/C(O)=C2/C(=O)C(=O)N(Cc3cccnc3)C2c2ccc(N(C)C)cc2)c(C)c1` (centres undefined), with 1.4%. Regarding `Cc1ccccc1CSc1nnc(Cn2c(=O)sc3ccccc32)n1C`, the inhibition is 1.64%. Then `O=C(CSc1nnc2ccccn12)c1ccccc1`, with 8.89%; and `Cc1ccc2oc(=O)c3cnn(CC(=O)N4CCN(c5ccccn5)CC4)c3c2c1`, with 3.28%; and `CCn1c(CSc2nncn2-c2ccc(OC)cc2)nc2cc(S(=O)(=O)N(C)C)ccc21`, with 5.16%. The result for `CCOC(=O)c1c(NC(=O)CSc2nnc(CN3CCOCC3)n2C)sc2c1CCCC2` reads -0.13%.

Regarding `CCOc1cccc(-c2nn3c(-c4ccccn4)nnc3s2)c1`, the inhibition is 0.42%.

For the compound `COc1cccc(-c2nnc(NC(=O)c3ccc(S(=O)(=O)N(CC(C)C)CC(C)C)cc3)o2)c1`, the inhibition was 3.9%. With `COc1cccc(N2CCN(C(=O)C3CCCN(S(=O)(=O)c4cnc[nH]4)C3)CC2)c1` (centres undefined), the inhibition is -4.17%. Take `O=C(CCSc1ccccc1)NCCSc1ccccn1`: the inhibition is 5.87%. The result for `CCOC(=O)[C@H]1CCC[C@@H](NS(=O)(=O)c2ccc(NC(C)=O)cc2)C1` reads 1.14%. Then `O=C(Nc1ccc2c(c1)nc1n2CCCCC1)c1cc(S(=O)(=O)N2CCOCC2)ccc1Cl`, with -1.57%; and `Cc1ccc(NC(=O)NCC(c2cccnc2)N2CCOCC2)cc1` (centres undefined), with -2.73%. Consider `O=C(CN1CCN(c2ncc(C(F)(F)F)cc2Cl)CC1)Nc1ccc2c(c1)OCO2`, for which the inhibition was 10.7%.

`Cc1ccc(C(=O)Nc2ccc3c(c2)OCO3)cc1S(=O)(=O)N1CCCCC1`: the inhibition was 49.6% (active). Consider `CCOc1cc(-c2conc2N)cc(OCC)c1OCC`, for which the inhibition was 0.88%. Turning to `CC(NC(=O)CN1CCN(Cc2ccc(Cl)cc2)C1=O)c1ccc2c(c1)OCCO2` (centres undefined), the inhibition is 0.3%. Then `COCc1cc(C)nc(Nc2cc(C)ccc2C)c1C#N`, with 4.86%; and `O=C(Nc1nc2ccc(S(=O)(=O)N3CCCC3)cc2s1)C1CCCO1` (centres undefined), with -0.69%. `c1ccc(-n2ncc3c2ncn2c(CSc4nc5ccccc5s4)nnc32)cc1`: the inhibition is -2%. For `Cc1nnc(SCC(=O)N(C(C)C)C(C)C)nc1C`, the inhibition was 3.33%. Regarding `CN(Cc1ccccc1)C(=O)CCNC(=O)Cn1cnc2ccccc2c1=O`, the inhibition was -3.16%. Turning to `O=C(NCc1ccccn1)c1cnc2sccn2c1=O`, the inhibition was -2.74%. As for `CN1c2ccccc2-c2nc3ccccc3n2C1c1ccco1` (centres undefined), the inhibition was -10.8%. Consider `COc1ccc2c(c1)C(C)=CC(C)(C)N2C(=O)CNCc1ccc2c(c1)OCO2`, for which the inhibition was 0.73%. With `CC(=O)C1=C(O)C(=O)N(c2ccc(S(N)(=O)=O)cc2)C1c1ccccc1F` (centres undefined), the inhibition is -1.52%. With `COc1ccc(NC2CC(=O)N(C)C2=O)cc1` (centres undefined), the inhibition was -3.47%. Then `CCOC(=O)N1CCN(S(=O)(=O)c2cc3c(cc2C)NC(=O)CO3)CC1`, with 1.1%; and `C=CCn1c(COc2cccc3cccnc23)nnc1SCC(=O)OC`, with 6.46%; and `CCCSC1=C(C#N)C(c2ccccc2C)C(C(=O)OC)C(=O)N1` (centres undefined), with -3.07%. Then `Cc1ccccc1C(OCC(O)CN1CCCCC1CCO)c1ccccc1` (centres undefined), with 2.98%; and `CC1=C2C(=O)OC(c3ccoc3)C2(C)CCC1` (centres undefined), with 0.12%; and `O=C(CCCn1c(=O)oc2ccccc21)Nc1cccnc1`, with -0.71%. As for `Cc1ccccc1Nc1nnc(C)c(=O)[nH]1`, the inhibition was -0.9%.

On to `O=C(NCC(F)(F)F)Nc1nnc(C(F)(F)F)s1`, for which the inhibition is 2.4%.

As to `CCOc1ccc2c(c1)cc(CN(C(=O)CC)C1CCCCC1)c1nnnn12`, the inhibition is 10.1%. In the case of `Cn1c(=O)oc2cc(S(=O)(=O)N3CCC(C(=O)Nc4ccc(OC(F)(F)F)cc4)CC3)ccc21`, the inhibition was 1.08%. Then `C=CCNc1nc(C)nc(OC)n1`, with 3.19%; and `CC1CSc2nnc(CCc3ccccc3)n21` (centres undefined), with -1.7%; and `C=CCOc1ccc(/C=N/n2cncn2)cc1OC`, with 1.3%.

Consider `O=c1[nH]c(=O)n(Cc2ccco2)c2c1C(C(F)(F)F)(C(F)(F)F)N=C(c1ccco1)N2`, for which the inhibition is 3.15%. For the compound `O=C(COC(=O)C12CC3CC(CC(C3)C1)C2)NCc1ccco1`, the inhibition was -3.05%. Take `CC(C)c1nc(-c2ccccn2)no1`: the inhibition was -4.78%. The result for `CC(Sc1nncs1)C(=O)NCc1ccc2c(c1)OCO2` (centres undefined) reads -5.21%.

Turning to `CN(C)/C=C1\C=C(c2ccccc2)OC1=O`, the inhibition is 6.09%. With `O=S(=O)(NCCOc1cccc2cccnc12)c1ccc(F)cc1`, the inhibition is -0.09%.

On to `Cc1ccc(Nc2nc(CSc3nnnn3-c3ccccc3)cc(=O)[nH]2)cc1`, for which the inhibition is 1.57%.

Regarding `O=c1c(F)cn(C2CCCO2)c(=O)n1Cc1ccccc1Cl` (centres undefined), the inhibition is -1.02%. `N#Cc1ccccc1-n1c(N)c(C(=O)N2CCCC2)sc1=S`: the inhibition was 4.81%.

Turning to `Nc1nonc1-c1nc2ccccc2n1CCC(=O)O`, the inhibition was 7.32%. As for `COc1cc(C2C(C(=O)c3sc(C)nc3C)=C(O)C(=O)N2CCN(C)C)cc(OC)c1OC` (centres undefined), the inhibition was 4.44%. The result for `CCCC(=O)N1c2ccc(-c3csc(N)n3)cc2CC1C` (centres undefined) reads 1.69%; that for `Cc1ccc(C(C(=O)NC2CCCCC2)N(C(=O)c2csnn2)C2CC2)o1` (centres undefined), 4.47%; that for `Cc1ccc(F)cc1NC(=O)Cc1nn(C)c(=O)c2ccccc12`, 2.55%.

For the compound `COC(=O)CCNc1ccc2c(c1)OCCO2`, the inhibition is -7.3%. As for `CN(CCC#N)c1ncnc2scc(-c3ccccc3)c12`, the inhibition was -3.88%. Consider `O=C(O)C1CCCCC1C(=O)Nc1ccc(Cl)cc1` (centres undefined), for which the inhibition is -2.32%.

Consider `N#Cc1c(N)n(CCOC(=O)c2ccc(Cl)cc2)c2nc3ccccc3nc12`, for which the inhibition was 0.87%.

On to `Cc1ccc(C(=O)NCC(=O)O)cc1S(=O)(=O)N1CCCCC1`, for which the inhibition was 6.73%. Consider `C=C(C)CSc1nc(N)c2c3c(sc2n1)CCC3`, for which the inhibition was -1.31%.

Turning to `O=C1c2cccc3cccc(c23)N1CN1CCN(c2ccccn2)CC1`, the inhibition is 2.14%.

For the compound `Cc1ccc(NC(=O)C2CCCN(S(=O)(=O)c3c(C)noc3C)C2)c(C)c1` (centres undefined), the inhibition was -0.58%.

For the compound `Cc1cc(=O)oc(C)c1C(=O)NC1CC(C)(C)NC(C)(C)C1`, the inhibition was 5.11%.

Regarding `COCCn1c(SCC(=O)Nc2cc(Cl)ccc2OC)nc2c(c1=O)SC(C)C2` (centres undefined), the inhibition is -1.89%. The result for `Cc1noc(/C=C/N(C)C)c1S(=O)(=O)N1CCCC(C(=O)NCc2ccco2)C1` (centres undefined) reads 4.93%; that for `COC(=O)C1=C(C)OC(N)=C(C#N)C1c1cc(OC)ccc1OC` (centres undefined), 4.88%. In the case of `CSc1nsc(SC)c1NC(=O)OC1CCCCC1`, the inhibition is 2.76%. Regarding `CCOC(=O)c1c(NC(=O)CSc2nnc(Cc3csc(N)n3)n2C)sc(C)c1C`, the inhibition was 1.53%.
